# Experimental data: PubChem BioAssay AID1479146 (National Center for Advancing Translational Sciences (NCATS), 2020)
# Results filed as inconclusive are left out. Active and inactive are the calls of the source. The call rests on the fitted dose curve.
# Test: Confirmatory qHTS for Huh7 cytotoxicity: counterscreen for inhibitors of MERS-S pseudo-typed particle cell entry
# Conditions: viability; series mostly up to 57.1 µM; activity change, negative = cytotoxicity: at the top concentration
Structure (SMILES),"activity change, negative = cytotoxicity",Potency
Cc1cc(C(C#N)c2ccc(Cl)cc2)c(Cl)cc1NC(=O)c1cc(I)cc(I)c1O (configuration not stated),-19.4% (inactive),–
Nc1ccn([C@@H]2O[C@H](CO)[C@@H](O)C2(F)F)c(=O)n1,-18.8% (inactive),–
CN1CCC(=C2c3ccccc3C=Cc3ccccc32)CC1,-2% (inactive),–
C[C@]12CC[C@H](O)C[C@H]1CCC1C2CC[C@]2(C)[C@@H](c3ccc(=O)oc3)C[C@H]3O[C@]132 (some centres not stated),–,15.2 µM (active)
CCOc1cc2ncc(C#N)c(Nc3ccc(OCc4ccccn4)c(Cl)c3)c2cc1NC(=O)/C=C/CN(C)C,-7.24% [at 11.2 µM] (inactive),–
CC[C@@H]([C@H](C)O)n1ncn(-c2ccc(N3CCN(c4ccc(OC[C@@H]5CO[C@@](Cn6cncn6)(c6ccc(F)cc6F)C5)cc4)CC3)cc2)c1=O,-5.11% (inactive),–
CN(C)CCC=C1c2ccccc2C(C)(C)c2ccccc21,-3.85% (inactive),–
CN(C/C=C/c1ccccc1)Cc1cccc2ccccc12,-7.41% (inactive),–
COc1cc2nccc(Oc3ccc(NC(=O)NC4CC4)c(Cl)c3)c2cc1C(N)=O,-19% (inactive),–
CC(C)OC(=O)OCOP(=O)(CO[C@H](C)Cn1cnc2c(N)ncnc21)OCOC(=O)OC(C)C,-12.7% (inactive),–
O=c1c(C2CC(c3ccc(-c4ccc(Br)cc4)cc3)Cc3ccccc32)c(O)sc2ccccc12 (configuration not stated),3.5% (inactive),–
CC(=O)N1CCN(c2ccc(OC[C@H]3CO[C@](Cn4ccnc4)(c4ccc(Cl)cc4Cl)O3)cc2)CC1,-7.77% (inactive),–
O=C(Nc1ccc([N+](=O)[O-])cc1Cl)c1cc(Cl)ccc1O,–,3.83 µM (active)
CN1CCC(=C2c3ccccc3CCc3sccc32)CC1,0% (inactive),–
Cc1cn([C@H]2C[C@H](N=[N+]=[N-])[C@@H](CO)O2)c(=O)[nH]c1=O,-4.83% (inactive),–
C=CC1(C)CC(=O)C2(O)C(C)(O1)C(OC(C)=O)C(OC(=O)CCN(C)C)C1C(C)(C)CCC(O)C12C (configuration not stated),-10.2% (inactive),–
CC[C@H](C)C(=O)O[C@H]1C[C@@H](C)C=C2C=C[C@H](C)[C@H](CC[C@@H]3C[C@@H](O)CC(=O)O3)[C@H]21,-14.4% (inactive),–
CCc1c2c(nc3ccc(OC(=O)N4CCC(N5CCCCC5)CC4)cc13)-c1cc3c(c(=O)n1C2)COC(=O)[C@]3(O)CC,0% (inactive),–
N/C(=N\N=C\c1ccc(Cl)cc1)N/N=C/c1ccc(Cl)cc1,-18.1% (inactive),–
Cc1nnc(C(=O)NC(C)(C)c2nc(C(=O)NCc3ccc(F)cc3)c(O)c(=O)n2C)o1,0% (inactive),–
COc1cccc2c1C(=O)c1c(O)c3c(c(O)c1C2=O)C[C@@](O)(C(C)=O)C[C@@H]3O[C@H]1C[C@H](N)[C@H](O)[C@H](C)O1,–,6.07 µM (active)
O=c1ccc2ccccc2o1,0% (inactive),–
C[n+]1c2cc(N)ccc2cc2ccc(N)cc21 (tested in a mixture with another compound),–,3.83 µM (active)
CN(C)[C@@H](CCOc1cccc2ccccc12)c1ccccc1,-14.8% (inactive),–
CCCCc1oc2ccccc2c1C(=O)c1cc(I)c(OCCN(CC)CC)c(I)c1,-7.39% (inactive),–
CCN(CC)CCNC(=O)c1c(C)[nH]c(/C=C2\C(=O)Nc3ccc(F)cc32)c1C,–,27.1 µM (active)
CC(=O)OCC1=C(C(=O)O)N2C(=O)[C@@H](NC(=O)Cc3cccs3)[C@H]2SC1,0% (inactive),–
